Out of some 5,500 compounds screened, about 2,000 (36%) were called active. About 18% were inconclusive and are not listed. Cut-off read from the data, not from the text of the source: active = normalized growth mostly below about 0.91 (no sharp cut-off); inconclusive = no clear call, values can overlap the other calls; inactive = mostly above about 0.92. This is one part of the list.
Assay: chemical genetic growth profiling, strain panel (AID 1159580);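 note: tested at 20 µM; growth read once vehicle control cultures reached saturation at 30 °C; 1 = growth at the plate median or of vehicle wells; lower values mean less growth of the strain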
Conditions: growth OD
[1] = S. cerevisiae deletion strains, locus YNL153C, strain GIM3, stronger effect = lower value
[2] = S. cerevisiae deletion strains, locus YPL241C, strain CIN2, stronger effect = lower value

Measured: normalized growth

NC(=S)c1ccc2nonc2c1
inactive: S. cerevisiae deletion strains, locus YAL013W, strain DEP1, stronger effect = lower value 0.999 | S. cerevisiae deletion strains, locus YBR229C, strain ROT2, stronger effect = lower value 1 | S. cerevisiae deletion strains, locus YDL101C, strain DUN1, stronger effect = lower value 0.984 | S. cerevisiae deletion strains, locus YDL134C, strain PPH21, stronger effect = lower value 0.986 | S. cerevisiae deletion strains, locus YDR150W, strain NUM1, stronger effect = lower value 0.927 | S. cerevisiae deletion strains, locus YEL061C, strain CIN8, stronger effect = lower value 1 | S. cerevisiae deletion strains, locus YGR078C, strain PAC10, stronger effect = lower value 1 | S. cerevisiae deletion strains, locus YGR229C, strain SMI1, stronger effect = lower value 0.994 | S. cerevisiae deletion strains, locus YHR030C, strain SLT2, stronger effect = lower value 0.991 | S. cerevisiae deletion strains, locus YHR087W, strain rtc3, stronger effect = lower value 0.996 | S. cerevisiae deletion strains, locus YJR043C, strain POL32, stronger effect = lower value 1.02 | S. cerevisiae deletion strains, locus YJR075W, strain HOC1, stronger effect = lower value 1.01 | S. cerevisiae deletion strains, locus YLR039C, strain RIC1, stronger effect = lower value 1.04 | S. cerevisiae deletion strains, locus YLR058C, strain SHM2 (second series), stronger effect = lower value 1 | S. cerevisiae deletion strains, locus YLR085C, strain ARP6, stronger effect = lower value 0.945 | S. cerevisiae deletion strains, locus YLR262C, strain YPT6, stronger effect = lower value 1.02 | S. cerevisiae deletion strains, locus YML094W, strain GIM5, stronger effect = lower value 0.982 | S. cerevisiae deletion strains, locus YMR219W, strain ESC1, stronger effect = lower value 0.992 | S. cerevisiae deletion strains, locus YMR263W, strain SAP30, stronger effect = lower value 1.03 | S. cerevisiae deletion strains, locus YMR307W, strain GAS1, stronger effect = lower value 1.03 | [1] 1.01 | S. cerevisiae deletion strains, locus YNL298W, strain CLA4 (second series), stronger effect = lower value 1.02 | S. cerevisiae deletion strains, locus YNL322C, strain KRE1, stronger effect = lower value 0.996 | S. cerevisiae deletion strains, locus YNR030W, strain Alg12, stronger effect = lower value 0.988 | S. cerevisiae deletion strains, locus YOL006C, strain TOP1, stronger effect = lower value 0.976 | S. cerevisiae deletion strains, locus YPL055C, strain LGE1, stronger effect = lower value 1.09 | [2] 0.963 | S. cerevisiae deletion strains, locus YPR135W, strain CTF4, stronger effect = lower value 1.13 | S. cerevisiae strains, strain wild type, stronger effect = lower value 0.994

COc1ccccc1CNCCCCCCNCCCCCCCCNCCCCCCNCc1ccccc1OC
inactive: S. cerevisiae deletion strains, locus YAL040C, strain CLN3, stronger effect = lower value 1.01 | S. cerevisiae deletion strains, locus YCL061C, strain MRC1 (second series), stronger effect = lower value 0.96 | S. cerevisiae deletion strains, locus YDR363W, strain ESC2, stronger effect = lower value 0.906 | S. cerevisiae deletion strains, locus YER002W, strain NOP16, stronger effect = lower value 1.03 | [1] 0.942 | S. cerevisiae deletion strains, locus YNL175C, strain NOP13, stronger effect = lower value 0.992 | S. cerevisiae deletion strains, locus YNL197C, strain WHI3, stronger effect = lower value 1.03 | S. cerevisiae deletion strains, locus YNL224C, strain SQS1, stronger effect = lower value 1.03 | S. cerevisiae deletion strains, locus YOR083W, strain WHI5 (second series), stronger effect = lower value 0.875 | [2] 0.96

Reference: PubChem BioAssay AID1159580 (chemical genetic matrix, 2015)
